# Over roughly 110,000 compounds, “z-score” has its median near -0.1; the highest 2% begin near 2. Many of the other results were omitted from the sample, so the highest values are more common in it than they were. The source made the active and inactive calls.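 How the source made its calls: active means z-score in the third read window above 3 or below -3; inactive means the rest.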
# Target: Metabotropic glutamate receptor 8 (Rattus norvegicus) (UniProt P70579)
# Experiment: rat mGluR8 modulators via GIRK flux, primary screen, cell-based, thallium flux, HTS (AID 488969)
# Details: HEK293 rat mGluR8, GIRK (G protein-gated inwardly rectifying potassium channel) thallium flux, FluoZin2; at 10 µM; stronger effect = higher value; submaximal glutamate (EC20) added with thallium
# Metabotropic glutamate receptor 8 (Rattus norvegicus), sequence (P70579 whole entry, looked up): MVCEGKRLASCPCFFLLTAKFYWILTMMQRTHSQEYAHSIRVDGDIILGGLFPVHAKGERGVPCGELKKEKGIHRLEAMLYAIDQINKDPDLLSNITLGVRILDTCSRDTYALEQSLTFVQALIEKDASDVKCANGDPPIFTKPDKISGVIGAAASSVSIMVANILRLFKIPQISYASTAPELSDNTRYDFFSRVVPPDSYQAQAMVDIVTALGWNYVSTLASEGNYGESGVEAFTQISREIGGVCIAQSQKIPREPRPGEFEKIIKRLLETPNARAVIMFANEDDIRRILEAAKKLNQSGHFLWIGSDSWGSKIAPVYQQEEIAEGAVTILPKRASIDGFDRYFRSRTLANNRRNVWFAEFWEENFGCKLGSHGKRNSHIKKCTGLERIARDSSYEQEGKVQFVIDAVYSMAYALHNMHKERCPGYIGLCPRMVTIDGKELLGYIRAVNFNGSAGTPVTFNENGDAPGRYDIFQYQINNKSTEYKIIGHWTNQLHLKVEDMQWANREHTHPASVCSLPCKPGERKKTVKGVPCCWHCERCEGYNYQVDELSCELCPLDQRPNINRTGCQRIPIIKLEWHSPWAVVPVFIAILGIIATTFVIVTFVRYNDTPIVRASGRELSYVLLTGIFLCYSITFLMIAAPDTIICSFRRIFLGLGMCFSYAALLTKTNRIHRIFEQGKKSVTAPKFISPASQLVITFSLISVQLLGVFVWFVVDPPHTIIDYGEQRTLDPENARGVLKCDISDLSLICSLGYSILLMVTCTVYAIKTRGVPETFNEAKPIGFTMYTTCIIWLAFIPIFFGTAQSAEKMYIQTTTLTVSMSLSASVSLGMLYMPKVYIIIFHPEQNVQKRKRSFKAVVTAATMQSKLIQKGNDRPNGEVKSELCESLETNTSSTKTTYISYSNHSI
row,SMILES,z-score
1,O=C(/C=C/c1ccc(Cl)cc1Cl)NC(=S)Nc1ccc(CN2CCOCC2)cc1,0.0804
2,CCOC(=O)c1c(C)[nH]c(C2=NNC(=Nc3ccccc3OC)SC2)c1C,-0.32
3,COC(=O)c1cc(-c2ccccc2)on1,-1.87
4,Cc1ccc(OC(=S)Nc2ccccc2)c(C)c1,3.2 (active)
5,Cc1nnc(SCC(=O)Nc2ccc3c(c2)OCCO3)s1,0.669
6,CC(=O)Nc1ccccc1C(=O)N1CCc2ccccc21,1.03
7,CCCNC(=O)Cn1cnc2sc(C(=O)N3CCN(c4ccc(F)cc4)CC3)c(C)c2c1=O,-0.159
8,Cc1ccc(-n2c(=S)[nH]c3sc4c(c3c2=O)CCc2ccccc2-4)cc1,2.33
9,COC(=O)c1cc2ccsc2n1Cc1cc(=O)n2ccccc2n1,-0.127
10,CCCCC(=O)Nc1ccc(NC(=O)C2CC2)nc1,0.252
11,O=C(/C=C/c1ccc(S(=O)(=O)N2CCOCC2)cc1)NCc1ccccc1,-0.687
12,S=C(NN=C1CCCCCC1)Nc1ccc(Cl)cc1,9.7 (active)
13,O=C(CCC(=O)c1ccc(Oc2ccccc2)cc1)Nc1ccc(Cl)cc1Cl,0.0353
14,O=C1C(=Cc2cccn2-c2ccc(O)cc2)C(=O)c2ccccc21,-0.204
15,CC(C)(C)C1CCC(OC(=O)c2ccncc2)CC1 (stereo unspecified),0.0808
16,N=c1c2c(ncn1Cc1ccco1)Oc1c(ccc3ccccc13)C2c1ccccc1 (stereo unspecified),0.538
17,Cc1cc([N+](=O)[O-])cc(C)c1OCC(=O)N/N=C/c1ccc(OC(=O)c2ccccc2Br)cc1,2.41
18,CCOC(=O)c1[nH]c2ccc(OC)cc2c1NC(=S)N1CCN(c2ccc(F)cc2)CC1,0.623
19,CCCCn1nc2cc(C(=O)NCCc3ccc(C)cc3)ccc2c1OCC,-0.356
20,COc1ccc(OC)c(NC(=O)C(Sc2ccccc2)c2ccccc2)c1 (stereo unspecified),0.629
21,O=C(Nc1ccccc1)c1cccc(C(F)(F)F)c1,-0.053
22,Cc1ccc(C(C(=O)NCC2CCCO2)N(Cc2ccccc2F)C(=O)Cn2nnc(-c3cccs3)n2)cc1 (stereo unspecified),-0.157
23,O=S(=O)(Nc1ccc2nc(C(F)(F)F)[nH]c2c1)c1ccccc1,4.74 (active)
24,Oc1oc(-c2ccccc2)nc1/C=N/c1nccs1,1.54
25,Cc1cc(NC(=O)c2ccc3c(c2)C(=O)N(C2CCCCC2)C3=O)no1,0.19

row,SMILES,z-score
1,O=C(c1ccc(CS(=O)(=O)c2ccc(Br)cc2)o1)N1CCN(c2ccccn2)CC1,-0.169
2,Cc1ccc(N2CC(C(=O)Nc3ccncc3)CC2=O)cc1 (stereo unspecified),-0.196
3,C/C(=N\NC(=S)NCCc1ccccc1)c1ccc(C)cc1,1.67
4,Cc1ccc(/C=C2/NC(=O)N(c3ccccc3)C2=O)o1,0.187
5,Cc1ccccc1S(=O)(=O)c1c(C)cc(C)n(C(C)C)c1=O,-0.131
6,Cc1ccc(Cc2cnc(NC(=O)c3ccco3)s2)cc1,-0.555
7,Cn1c(SCC(=O)c2ccc(F)cc2)nnc1-c1ccccc1N,-0.0125
8,O=C(CSc1nnc(Nc2ccccc2)s1)NN1C(=O)NC2(CCCCC2)C1=O,2.14
9,CCOC(=O)c1cnn2c(C)cc(-c3ccccc3)nc12,2.74
10,COc1ccc(CCN2C(=O)CC(C(N)=O)SC2=Nc2ccccc2)cc1OC (stereo unspecified),1.15
11,Cn1c(=O)c(-c2ccccc2)nc2ccccc21,-0.27
12,CCc1ccccc1N(CC(=O)N/N=C/c1ccc(OC(=O)OC)c(OC)c1)S(C)(=O)=O,-0.214
13,O=C(c1ccc(Cl)c([N+](=O)[O-])c1)N1CCN(c2ccccn2)CC1,-0.0404
14,O=C(NCC(c1cccs1)N1CCOCC1)c1ccccc1NS(=O)(=O)c1ccc(Cl)cc1 (stereo unspecified),-0.359
15,COC(=O)CSC1=NS(=O)(=O)c2ccccc21,-2.06
16,Cc1noc(C)c1S(=O)(=O)N1CCCC(C(=O)N2CCC(C)CC2)C1 (stereo unspecified),1.01
17,CCOC(=O)NC1(NCC(C)C)Oc2ccccc2O1,-0.313
18,CCOc1ccc(OCCOCCNCCOC)cc1,0.0989
19,S=C(Nc1ccccc1)Nc1ccc(OCc2ccc(Cl)cc2Cl)cc1,-0.223
20,Cc1cc(C)nc(/N=C(\N)Nc2ccc(F)c([N+](=O)[O-])c2)n1,-0.14
21,COc1ccc(/C=N/n2c(-c3cccs3)n[nH]c2=S)cc1,2.46
22,O=C(NC(=S)NNC(=O)c1ccccc1O)c1ccco1,0.576
23,Cc1nnc(NC(=O)c2ccc(S(=O)(=O)N3CCCCCC3)cc2)o1,-0.304
24,O=C(NC(=S)N1CCN(c2ccc(Cl)cc2[N+](=O)[O-])CC1)c1ccco1,2.99
25,CCN=c1scc(-c2ccco2)n1/N=C/c1ccc(O)cc1,6.24 (active)

row,SMILES,z-score
1,CCOC(=O)c1ccc(NC(=O)c2ccccc2)cc1,-0.0754
2,O=C(Nc1ccc2c(c1)OCO2)N1CCOCC1,0.476
3,O=C(NNC1=NCCCCC1)c1ccccc1,-0.78
4,Nc1nc2ccc(-c3nc4ccccc4o3)cc2s1,-0.112
5,Cc1nc(=O)c(-c2ccccc2)c(C)n1CCO,-0.0934
6,C/C(=N\NC(=O)c1ccc(Cl)c(Cl)c1)c1cccc(NC(=O)C(C)C)c1,0.0284
7,O=C(Nc1ccccc1)c1cccnc1N1CCCC1,0.569
8,Cc1nn(Cc2ccc(Br)cc2)c(C)c1NC(=O)c1nn(C)cc1Cl,-0.296
9,COC(=O)C1=C(C)N(C)C(=O)NC1c1ccccc1 (stereo unspecified),-0.573
10,O=C(CN1CCNCC1)Nc1ccc(Oc2ccccc2)cc1,2.35
11,CCc1nc(SCC(=O)N2c3ccccc3CC2C)c2c(C)c(C)sc2n1 (stereo unspecified),0.0133
12,Cn1ccnc1SCC(=O)Nc1ccccc1,0.326
13,O=S(=O)(c1ccccc1)N1CCN(C(=S)Nc2ccc(F)cc2)CC1,3.37 (active)
14,Cc1cccc2sc(NC(=O)Cn3cccc3)nc12,13.9 (active)
15,COc1ccc(CCCC(=O)Nc2ccccc2F)cc1,0.0152
16,Cc1ccc(S(=O)(=O)N2CCCCC2)cc1NC(=O)CSc1ccc2c(c1)OCCO2,-0.361
17,CC1=NN(C(=O)Cc2ccc(C)cc2)C(O)(c2cccnc2)C1 (stereo unspecified),0.145
18,Cc1ccc(/C=C2/NC(=O)N(Cc3ccccc3)C2=O)s1,-0.0544
19,O=C(Nc1ccc(CN2CCOCC2)cc1)c1cc2ccccn2n1,4.59 (active)
20,CCOC(=O)C1=C(C)N=C2SC(C)C(=O)N2C1c1ccc(OCC)c(OCC)c1 (stereo unspecified),0.125
21,O=C(N/N=C/c1ccccc1Cl)c1cccc(F)c1,-0.342
22,CCCNC(=S)Nc1ccc(Cl)cc1Cl,-0.0325
23,CCCC(C(=O)c1ccccc1)n1cncn1 (stereo unspecified),-0.313
24,COc1cc2nc(-c3cccs3)oc(=O)c2cc1OC,-0.693
25,CCCSc1nc2sc3c(c2c(=O)[nH]1)CCN(Cc1ccccc1)C3,3.04 (active)

row,SMILES,z-score
1,COCCN=c1scc(-c2ccccc2)n1/N=C/c1c[nH]c2ccccc12,2.05
2,COC(=O)c1ccccc1NC(=S)NC(=O)c1cccc2ccccc12,0.972
3,CCC/C(=N\NC(=O)c1csc(C)c1C)c1cccs1,0.475
4,CCCCn1c(Nc2ccccc2)nc2ccccc21,0.15
5,Cc1ccc(S(=O)(=O)N(C)CCCC(=O)Nc2cccc3ccccc23)cc1,-0.456
6,C/C(=N/NC(=O)Cc1cccc2ccccc12)c1cccs1,-0.221
7,Cc1ccsc1/C=N/NC(=O)c1cccs1,0.356
8,CCCn1nnc(NC(=O)COc2ccc(CC)cc2)n1,-0.0151
9,O=C1CC(c2ccccc2)Sc2ccccc2N1 (stereo unspecified),-0.216
10,COc1ccc(C2(CNC(C)=O)CCOCC2)cc1OC,0.1
11,CCN(CC)CCCNC(=O)c1cc(-c2ccc(Cl)c(Cl)c2)on1,5.37 (active)
12,O=c1oc2ccccc2c(N2CCCC2)c1CN1CCCC1,-0.557
13,CSc1ccccc1C(=O)Nc1cccc(C(C)=O)c1,3.03 (active)
14,c1ccc(-c2ccccc2-c2nc(-c3ccncc3)no2)cc1,-0.475
15,COC(=O)C1=CN(C(C)C)C=C(C(=O)OC)C1c1cc2c(cc1Br)OCO2,-0.0368
16,CC1=CC(C)(C)Nc2ccc(OC(=O)CN3C(=O)C4CCCCC4C3=O)cc21 (stereo unspecified),1.08
17,O=C(Nc1ccc2c(c1)OCO2)N1CCN(C/C=C/c2ccccc2)CC1,-0.663
18,Cc1ccc(NC(=S)c2nc3ccccc3[nH]2)c(C)c1,6.64 (active)
19,Cc1cc(NC(=O)C(C)C)ncc1NC(=O)Cc1ccccc1,1.07
20,COc1nc(-c2ccccc2)cc(-c2ccccc2)n1,2.45
21,CCOc1ccccc1NC(=O)c1cccc(NC(=O)CC(c2ccccc2)c2ccccc2)c1,-0.177
22,COc1cc(NC(=O)c2ccccc2)c(OC)cc1NC(=O)CN1CCCCC1,-0.781
23,COc1cc2cnncc2cc1OC,3.21 (active)
24,OC1(c2ccc3ccccc3c2)CCN(Cc2ccccc2)C1 (stereo unspecified),2
25,Cc1ccc(-n2c(N)c(C(=O)NCc3ccco3)sc2=S)cc1,-0.322

row,SMILES,z-score
1,C=CCNC(=S)Nc1sc2c(c1C(=O)OCC)CCN(C(=O)OCC)C2,0.145
2,CCCn1nnnc1NC(=O)c1ccc2ccccc2c1,8.08 (active)
3,Cc1ccc(S(=O)(=O)NCCNC(=O)C2CCCNC2=O)cc1 (stereo unspecified),2.41
4,Cc1[nH]n(-c2ccccc2)c(=O)c1S(=O)(=O)c1ccccc1,-0.642
5,CC(C)NC(=O)c1cccc(Br)c1,-0.0557
6,COc1ccc(Nc2ncnc3ccccc23)c(OC)c1,-0.192
7,O=C(NCC1CCCO1)C1CC1(c1ccccc1)c1ccccc1 (stereo unspecified),1.76
8,CCOc1ccc(OCCSc2nc3ccccc3c(=O)[nH]2)cc1,-0.398
9,CC(C)Cn1c(=O)c(C(=O)N/N=C/c2cccc(F)c2)c(O)c2ccccc21,0.163
10,CC(=O)Nc1c(-c2ccccc2)nc2ncccn12,2.69
11,Cc1ccc(Nc2nc3ccccc3s2)cc1,0.0689
12,CC1CCN(C(=O)Cc2nn(C)c(=O)c3ccccc23)CC1,0.733
13,CC(=O)Nc1ccc(SCC(=O)c2cc(C)n(-c3ccccc3F)c2C)cc1,4.45 (active)
14,CCS(=O)(=O)c1nc2ccccc2n1CC(=O)N1CCCCC1,0.849
15,Cc1ccc(N2CC3=C(C2=O)C(c2ccccc2)NC(=O)N3C)cc1 (stereo unspecified),-0.193
16,Cc1nc(N)nc(OCC(F)(F)C(F)F)c1Br,-0.145
17,O=C(Nc1ccncc1)c1ccc2c(c1)C(=O)N(CC1CCCO1)C2=O (stereo unspecified),-0.193
18,CC1CCCN(C(=O)CSc2nnc3n(C4CCCC4)c(=O)c4ccccc4n23)C1 (stereo unspecified),-0.217
19,Cc1cc(C)c2nc(NC(=O)c3cccc(S(=O)(=O)N4CCc5ccccc54)c3)sc2c1,-0.315
20,COc1ccc(-c2noc(-c3ccccc3Cl)n2)cc1OC,-0.738
21,CC(=O)Nc1ccc(C(=O)N2CCCC2)cc1,-0.0468

# Source: PubChem BioAssay AID488969 (Vanderbilt High Throughput Screening Facility, 2010)
